Data as given in PubChem BioAssay (EPA / NIEHS).
Values joined by “and” are separate entries in the source; they are usually repeats but may differ in a detail not shown here. Identical values can stand only once. More than one record can exist for a structure, and the calls need not agree. Active and inactive are the calls of the source. The calls were made as follows: active = hit-call score of the fitted dose curve at least 0.9, where 1 is the maximum; inactive = score below 0.9.

Each molecule was assayed on Bcl-2 (BAX) gene, BAX (gene 581) (assay: LTEA_HepaRG_BAX: Life Technologies and Expression Analysis (LTEA) Assay for Bcl-2 (BAX) gene using HepaRG (AID 2283470)). Details: mRNA level, 48 h; actives raise or lower the signal.
Protocol: LTEA_HepaRG is a cell based, multiplexed-readout assay that uses HepaRG, a human liver cell line, with measurements taken at 48 hours after chemical dosing on a 96-well plate.LTEA_HepaRG_BAX is one of 102 assay component(s) measured in the LTEA HepaRG cell culture assay. It is a marker of Cell proliferation, survival, death.Data from the assay component LTEA_HepaRG_BAX was analyzed into 1 endpoint. This assay endpoint, LTEA_HepaRG_BAX, was analyzed with bidirectional fitting relative to DMSO as the negative control and baseline of activity. Using a type of inducible reporter, measures of mRNA induction for gain or loss-of-signal activity can be used to understand regulation of transcription factor activity. To generalize the intended target to other relatable targets, this assay endpoint is annotated to the cell cycle intended target family, where the subfamily is Cell proliferation, survival, death.
A total of 1060 chemcials from the ToxCast library were tested in eight-point concentration-response experiments. Cell culture and cytotoxicity assays were conducted at Thermo Fisher Scientific's Custom Services facility (Madison, WI). A single lot of human HepaRG cells (Thermo Fisher Scientific, Frederick, MD) was used for the cell culture experiments. 96-well format collagen type I coated plates of human HepaRG cells were prepared using established methods. Briefly, cryopreserved HepaRG cells were thawed, plated at a density of approximately 100,000 cells/well in HepaRG Thaw, Plate, and General Purpose media (HPRG770, Thermo Fisher Scientific), and incubated for 48 hours. 0.5% DMSO was selected as vehicle control to balance the requisite need of DMSO in HepaRG cultures to maintain differentiation (for example, baseline metabolism, proportions of hepatocytes vs. cholangiocytes), while enabling further hepatic receptor pathway activation (for example, PXR and CAR) in response to chemical exposure. 48 hours after plating, the culture medium was replaced with HepaRG Serum-Free Incudtion Media. Cells were exposed to each test chemical in duplicate and maintained in CO2 incubators for another 48 hours. Chemical plates were thawed to room temperature and 200x concentrations of treatment groups were prepared. 8-point conentration-reponse curves were made with the highest exposure at 100 uM, followed by half-log dilutions, all in 0.5% DMSO. Each test plate contained variouse controls, induction positive controls (1mM phenobarbital), cytotoxicity positive controls ([…] aflatoxin B1), vehicle controls (0.5% DMSO), and total lysis controls (0.5% DMSO). Cell morphology images were taken using an Essen IncuCyte FLR automated microscope, with six 96-well plates imaged in about 24 minutes. Images were captured and exported and JPEG files. Spent culture media was transfered to black-well plates for the LDH assay, and remaining media was sorted at -80 C for later use. Cells were treated with RLT buffer and frozen until shipped for gene expression analysis. Total RNA was isolated from the cell suspension in 75 uL of Buffer RLT (Qiagen, Germantown, MD 20874) by Quintiles/Expression Analysis (Durham, NC) using a custom isolation procedure. Total RNA from each plate well was transferred to a preamplification plate. Fluidigm's 96.96 Dynamic ArrayTM (Fluidigm, Amsterdam, the Netherlands) technology was used for gene expression analyses by quantitative reverse transcription polymerase chain reaction (qRT-PCR, performed by Quintiles/Expression Analysis, Durham, NC)89. Standard TaqManTM Assays (Applied Biosystems/ThermoFisher Scientific, Foster City, CA) were used to assess the expression of 93 genes selected based on their selectivity and sensitivity to important hepatic receptors known to be modulated by environmental chemicals; importance in human hepatocyte functionality; and hepatotoxicity. […]
`C[C@]12C[C@H](O)[C@H]3[C@@H](CCC4=CC(=O)CC[C@@]43C)[C@@H]1CC[C@@H]2C(=O)CO` was tested, and the outcome was “inactive”.
`CCCCOCCOCCOCc1cc2c(cc1CCC)OCO2` was tested, and the outcome was “inactive”.
`CCCCCOC(=O)COc1cc(N2C(=O)C3=C(CCCC3)C2=O)c(F)cc1Cl` was tested, and the outcome was “inactive”.
In the case of `CCOC(=O)C(C)Oc1ccc(Oc2nc3ccc(Cl)cc3o2)cc1` (stereo not given), the outcome is reported as “inactive”.
For `C#C[C@]1(O)CC[C@H]2[C@@H]3CCC4=CC(=O)CC[C@@H]4[C@H]3CC[C@@]21CC`, the outcome was “inactive”.
In the case of `CC(C)(c1ccc(O)cc1)c1ccc(O)cc1`, the outcome is reported as “inactive”.
In the case of `CC(=O)[C@H]1CC[C@H]2[C@@H]3CCC4=CC(=O)CC[C@]4(C)[C@H]3CC[C@]12C`, the AC50 is reported as 27 µM (active).
For `CCOC(=O)COc1cc(-n2ncc(C(F)(F)F)c(C)c2=O)c(F)cc1Cl`, the outcome was “inactive”.
With `O=C(c1ccc(O)cc1O)c1ccc(O)cc1O` the outcome was “inactive”.
In the case of `COc1c(Cl)ccc(Cl)c1C(=O)O`, the outcome is reported as “inactive”.
With `N#CSCSc1nc2ccccc2s1` the outcome was “inactive”.
In the case of `CCCCC(CC)COC(=O)c1ccccc1C(=O)O` (stereo not given), the outcome is reported as “inactive”.
`CCOC(=O)C(C)Oc1ccc(Oc2cnc3cc(Cl)ccc3n2)cc1` (stereo not given) was tested, and the outcome was “inactive”.
In the case of `OB(O)O`, the outcome is reported as “inactive”.
For `CCCN(CCC)C(=O)SCC`, the outcome was “inactive”.
In the case of `S=C(S)NCCNC(=S)S.[Mn+2].[S-]C([S-])=NCCN=C([S-])[S-].[Zn+2]`, the outcome is reported as “inactive” and the AC50 is reported as 2.35 µM (active) and 1.62 µM (active).
In the case of `c1ccc2[nH]c(-c3cscn3)nc2c1`, the outcome is reported as “inactive”.
For `CCCN(CCC)c1c([N+](=O)[O-])cc(C(F)(F)F)c(N)c1[N+](=O)[O-]`, the outcome was “inactive”.
In the case of `C#CCOC(=O)[C@@H](C)Oc1ccc(Oc2ncc(Cl)cc2F)cc1`, the outcome is reported as “inactive”.
In the case of `O=C(Nc1ccc([N+](=O)[O-])cc1Cl)c1cc(Cl)ccc1O`, the AC50 is reported as 6.15 µM (active).
In the case of `COC(=O)c1ccc(I)cc1S(=O)(=O)NC(=O)Nc1nc(C)nc(OC)n1`, the outcome is reported as “inactive”.
For `CCOC(=O)c1ccc(O)cc1`, the outcome was “inactive”.
For `CCC(C)OC(=O)N1CCCCC1CCO` (stereo not given), the outcome was “inactive”.
With `C[C@]12CC[C@@H]3c4ccc(O)cc4C[C@@H](CCCCCCCCCS(=O)CCCC(F)(F)C(F)(F)F)[C@H]3[C@@H]1CC[C@@H]2O` (stereo not given in full) the outcome was “inactive”.
For `c1ccc(Nc2ccccc2)cc1`, the outcome was “inactive”.
For `CCSC(=O)N(CC(C)C)CC(C)C`, the outcome was “inactive”.
`CCN(Cc1c(F)cccc1Cl)c1c([N+](=O)[O-])cc(C(F)(F)F)cc1[N+](=O)[O-]` was tested, and the outcome was “inactive”.
`CC(=O)S[C@@H]1CC2=CC(=O)CC[C@]2(C)[C@H]2CC[C@@]3(C)[C@@H](CC[C@@]34CCC(=O)O4)[C@H]12` was tested, and the outcome was “inactive”.
In the case of `CN(C)C(=O)Nc1ccc(Cl)c(Cl)c1`, the outcome is reported as “inactive”.
`CC1(C)C(C=C(Cl)Cl)C1C(=O)OCc1cccc(Oc2ccccc2)c1` (stereo not given) was tested, and the outcome was “inactive”.
`CCCCOC(=O)C(C)Oc1ccc(Oc2ccc(C(F)(F)F)cn2)cc1` (stereo not given) was tested, and the outcome was “inactive”.
With `CCNc1nc(N)nc(Cl)n1` the outcome was “inactive”.
With `S=C([S-])NCCNC(=S)[S-].[Mn+2]` the outcome was “inactive”.
In the case of `CCCOC(=O)NCCCN(C)C`, the outcome is reported as “inactive”.
With `CCCCOC(=O)[C@@H](C)Oc1ccc(Oc2ccc(C(F)(F)F)cn2)cc1` the outcome was “inactive”.
In the case of `COCCO`, the outcome is reported as “inactive”.
In the case of `Oc1ccc(C(c2ccc(O)cc2)C(Cl)(Cl)Cl)cc1`, the outcome is reported as “inactive”.
With `COC(=O)CSc1cc(N=c2sc(=O)n3n2CCCC3)c(F)cc1Cl` the outcome was “inactive”.
For `CCN(CC)C(=O)c1cccc(C)c1`, the outcome was “inactive”.
